Measurements from PubChem BioAssay AID1159580 (chemical genetic matrix, 2015).
Screen size: about 5,500 compounds; about 2,000 (36%) were called active. Another 18% or so got no clear call; they are omitted. Cut-off read from the data, not from the text of the source: active = normalized growth mostly below about 0.91 (no sharp cut-off); inconclusive = no clear call, values can overlap the other calls; inactive = mostly above about 0.92. The list shows a part of the results.

Assay: chemical genetic growth profiling, strain panel (AID 1159580);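 note: tested at 20 µM; growth read once vehicle control cultures reached saturation at 30 °C; 1 = growth at the plate median or of vehicle wells; lower values mean less growth of the strain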
Conditions: growth OD

Measured: normalized growth

O=C(O)c1cc(=O)c2cccc(O)c2[nH]1
inactive: S. cerevisiae deletion strains, locus YJR075W, strain HOC1, hits give low values 0.974 | S. cerevisiae deletion strains, locus YKL009W, strain mrt4, hits give low values 0.965 | S. cerevisiae deletion strains, locus YKL068W, hits give low values 0.976 | S. cerevisiae deletion strains, locus YKL085W, strain MDH1 (second series), hits give low values 0.964 | S. cerevisiae deletion strains, locus YKL085W, strain MDH1, hits give low values 0.964 | S. cerevisiae deletion strains, locus YKL160W, strain elf1, hits give low values 1.05 | S. cerevisiae deletion strains, locus YKL190W, strain CNB1, hits give low values 0.982 | S. cerevisiae deletion strains, locus YKR001C, strain vps1, hits give low values 1 | S. cerevisiae deletion strains, locus YKR026C, strain gcn3, hits give low values 1.01 | S. cerevisiae deletion strains, locus YKR091W, strain srl3, hits give low values 1.01 | S. cerevisiae deletion strains, locus YLL001W, strain dnm1, hits give low values 1.02 | S. cerevisiae deletion strains, locus YLL026W, hits give low values 1.02 | S. cerevisiae deletion strains, locus YLL041C, strain sdh2, hits give low values 1 | S. cerevisiae deletion strains, locus YLR027C, strain aat2, hits give low values 0.996 | S. cerevisiae deletion strains, locus YLR039C, strain RIC1, hits give low values 0.968 | S. cerevisiae deletion strains, locus YLR058C, strain SHM2, hits give low values 0.987 | S. cerevisiae deletion strains, locus YLR102C, strain apc9, hits give low values 0.979 | S. cerevisiae deletion strains, locus YLR113W, strain HOG1, hits give low values 0.99 | S. cerevisiae deletion strains, locus YLR221C, strain rsa3, hits give low values 0.995 | S. cerevisiae deletion strains, locus YLR258W, strain gsy2, hits give low values 1.03 | S. cerevisiae deletion strains, locus YLR262C, strain YPT6 (second series), hits give low values 1.01 | S. cerevisiae deletion strains, locus YLR262C, strain YPT6, hits give low values 0.971 | S. cerevisiae deletion strains, locus YLR268W, strain sec22, hits give low values 0.916 | S. cerevisiae deletion strains, locus YLR320W, strain mms22, hits give low values 1.01 | S. cerevisiae deletion strains, locus YLR330W, strain CHS5, hits give low values 0.991 | S. cerevisiae deletion strains, locus YLR342W, strain FKS1 (second series), hits give low values 1.08 | S. cerevisiae deletion strains, locus YLR342W, strain FKS1, hits give low values 1.02 | S. cerevisiae deletion strains, locus YLR357W, strain rsc2, hits give low values 1.05 | S. cerevisiae deletion strains, locus YLR370C, strain arc18, hits give low values 1.04 | S. cerevisiae deletion strains, locus YLR371W, strain rom2, hits give low values 0.98 | S. cerevisiae deletion strains, locus YLR384C, strain iki3, hits give low values 1.02 | S. cerevisiae deletion strains, locus YLR418C, strain cdc73, hits give low values 1.03 | S. cerevisiae deletion strains, locus YML016C, strain PPZ1, hits give low values 1 | S. cerevisiae deletion strains, locus YML032C, strain rad52, hits give low values 0.961 | S. cerevisiae deletion strains, locus YML120C, strain ndi1, hits give low values 1.01 | S. cerevisiae deletion strains, locus YML124C, strain tub3, hits give low values 0.977 | S. cerevisiae deletion strains, locus YMR058W, strain fet3, hits give low values 1.02 | S. cerevisiae deletion strains, locus YMR078C, strain ctf18, hits give low values 0.991 | S. cerevisiae deletion strains, locus YMR125W, strain sto1, hits give low values 1.02 | S. cerevisiae deletion strains, locus YMR129W, hits give low values 1.02 | S. cerevisiae deletion strains, locus YMR205C, strain PFK2, hits give low values 1.02 | S. cerevisiae deletion strains, locus YMR223W, strain ubp8, hits give low values 1.03 | S. cerevisiae deletion strains, locus YMR231W, strain pep5, hits give low values 1.01 | S. cerevisiae deletion strains, locus YMR263W, strain SAP30, hits give low values 0.975 | S. cerevisiae deletion strains, locus YMR307W, strain GAS1, hits give low values 1.09 | S. cerevisiae deletion strains, locus YNL067W, strain RPL9B, hits give low values 0.967 | S. cerevisiae deletion strains, locus YNL071W, strain lat1, hits give low values 1.02 | S. cerevisiae deletion strains, locus YNL128W, strain TEP1, hits give low values 0.983 | S. cerevisiae deletion strains, locus YNL153C, strain GIM3, hits give low values 0.97 | S. cerevisiae deletion strains, locus YNL183C, strain NPR1, hits give low values 0.917 | S. cerevisiae deletion strains, locus YNL209W, strain ssb2, hits give low values 0.999 | S. cerevisiae deletion strains, locus YNL233W, strain BNI4, hits give low values 0.97 | S. cerevisiae deletion strains, locus YNL248C, strain rpa49, hits give low values 1.03 | S. cerevisiae deletion strains, locus YNL250W, strain rad50, hits give low values 0.967 | S. cerevisiae deletion strains, locus YNL271C, strain bni1, hits give low values 0.976 | S. cerevisiae deletion strains, locus YNL298W, strain CLA4, hits give low values 0.987 | S. cerevisiae deletion strains, locus YNL307C, strain MCK1, hits give low values 0.981 | S. cerevisiae deletion strains, locus YNL322C, strain KRE1 (second series), hits give low values 1.03 | S. cerevisiae deletion strains, locus YNL322C, strain KRE1, hits give low values 0.984 | S. cerevisiae deletion strains, locus YNR049C, strain mso1, hits give low values 1.02 | S. cerevisiae deletion strains, locus YNR052C, strain pop2, hits give low values 1 | S. cerevisiae deletion strains, locus YOL006C, strain TOP1, hits give low values 1.02 | S. cerevisiae deletion strains, locus YOL012C, strain htz1 0.728 | S. cerevisiae deletion strains, locus YOL147C, strain pex11, hits give low values 0.985 | S. cerevisiae deletion strains, locus YOR001W, strain rrp6, hits give low values 0.956 | S. cerevisiae deletion strains, locus YOR061W, strain CKA2, hits give low values 0.992 | S. cerevisiae deletion strains, locus YOR069W, strain VPS5, hits give low values 0.991 | S. cerevisiae deletion strains, locus YOR070C, strain gyp1, hits give low values 1.02 | S. cerevisiae deletion strains, locus YOR080W, strain dia2, hits give low values 1.01 | S. cerevisiae deletion strains, locus YOR083W, strain WHI5, hits give low values 1.05 | S. cerevisiae deletion strains, locus YOR106W, strain vam3, hits give low values 1.03 | S. cerevisiae deletion strains, locus YOR136W, strain idh2, hits give low values 0.99 | S. cerevisiae deletion strains, locus YOR144C, strain elg1, hits give low values 0.99 | S. cerevisiae deletion strains, locus YOR184W, strain ser1, hits give low values 0.972 | S. cerevisiae deletion strains, locus YOR231W, strain MKK1, hits give low values 0.982 | S. cerevisiae deletion strains, locus YOR265W, strain rbl2, hits give low values 1.01 | S. cerevisiae deletion strains, locus YOR270C, strain vph1, hits give low values 0.995 | S. cerevisiae deletion strains, locus YOR290C, strain snf2, hits give low values 1.06 | S. cerevisiae deletion strains, locus YOR316C, strain cot1, hits give low values 0.966 | S. cerevisiae deletion strains, locus YPL051W, strain arl3, hits give low values 1.04 | S. cerevisiae deletion strains, locus YPL055C, strain LGE1, hits give low values 0.951 | S. cerevisiae deletion strains, locus YPL078C, strain atp4, hits give low values 1.04 | S. cerevisiae deletion strains, locus YPL106C, strain sse1, hits give low values 1.03 | S. cerevisiae deletion strains, locus YPL240C, strain hsp82, hits give low values 1.01 | S. cerevisiae deletion strains, locus YPL241C, strain CIN2, hits give low values 0.982 | S. cerevisiae deletion strains, locus YPL256C, strain CLN2, hits give low values 0.965 | S. cerevisiae deletion strains, locus YPR119W, strain clb2, hits give low values 0.987 | S. cerevisiae deletion strains, locus YPR141C, strain kar3, hits give low values 0.97 | S. cerevisiae deletion strains, locus YPR163C, strain tif3, hits give low values 0.989 | S. cerevisiae deletion strains, locus YPR167C, strain met16, hits give low values 0.973 | S. cerevisiae deletion strains, strain wtn01, hits give low values 0.995 | S. cerevisiae strains, strain wild type, hits give low values 1
